For some of these results: Measured potencies and affinities stand elsewhere.
Columns and labels:
Parameters in all cases: scale not given: direction of the effect not stated beside the values
[1] = target: Protein translocase subunit SecA (Escherichia coli (strain K12)) (UniProt P10408); assay: Assay to Identify E. coli SecA ATPase Inhibitors; assay type: functional; conditions: 30 µM
[2] = target: T1, Ubiquitin-activating enzyme e1, putative (Leishmania donovani (strain BPK282A1)) (UniProt E9BSI1); assay: Leishmania donovani Ubiquitin Activating Enzyme (LdE1); assay type: functional; conditions: 30 µM
T1 sequence (whole entry): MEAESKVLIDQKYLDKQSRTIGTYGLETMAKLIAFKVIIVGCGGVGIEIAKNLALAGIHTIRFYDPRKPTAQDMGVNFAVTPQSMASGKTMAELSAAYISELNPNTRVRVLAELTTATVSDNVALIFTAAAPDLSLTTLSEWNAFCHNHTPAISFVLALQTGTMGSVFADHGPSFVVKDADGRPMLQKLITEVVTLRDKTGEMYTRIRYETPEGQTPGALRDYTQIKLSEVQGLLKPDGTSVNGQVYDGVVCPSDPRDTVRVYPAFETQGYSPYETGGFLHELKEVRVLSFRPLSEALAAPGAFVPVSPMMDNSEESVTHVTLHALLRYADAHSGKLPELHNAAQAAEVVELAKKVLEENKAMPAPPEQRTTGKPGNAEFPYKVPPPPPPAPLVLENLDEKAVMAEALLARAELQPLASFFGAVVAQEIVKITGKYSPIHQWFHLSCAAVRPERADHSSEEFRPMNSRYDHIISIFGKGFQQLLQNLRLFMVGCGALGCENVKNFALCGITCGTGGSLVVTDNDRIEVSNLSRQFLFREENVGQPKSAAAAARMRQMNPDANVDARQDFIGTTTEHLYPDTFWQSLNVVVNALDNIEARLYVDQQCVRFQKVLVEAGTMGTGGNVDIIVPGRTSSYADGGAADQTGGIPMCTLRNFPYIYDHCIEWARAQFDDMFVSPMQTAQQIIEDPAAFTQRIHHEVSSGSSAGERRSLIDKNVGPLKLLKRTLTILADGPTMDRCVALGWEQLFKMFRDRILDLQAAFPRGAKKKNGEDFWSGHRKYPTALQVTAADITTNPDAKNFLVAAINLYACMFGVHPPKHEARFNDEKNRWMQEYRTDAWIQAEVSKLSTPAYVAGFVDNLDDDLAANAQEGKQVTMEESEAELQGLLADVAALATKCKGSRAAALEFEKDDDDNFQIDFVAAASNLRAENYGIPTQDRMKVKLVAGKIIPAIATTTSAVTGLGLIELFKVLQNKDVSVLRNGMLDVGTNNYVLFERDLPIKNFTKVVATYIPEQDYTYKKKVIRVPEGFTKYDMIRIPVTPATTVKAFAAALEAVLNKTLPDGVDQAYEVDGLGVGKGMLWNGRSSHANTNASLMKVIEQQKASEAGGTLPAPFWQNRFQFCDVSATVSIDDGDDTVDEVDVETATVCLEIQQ

[3] = target: AMP-activated protein kinase, AMPK (Homo sapiens) (UniProt P54646+O43741+P54619+Q9UGJ0+Q9Y478+Q13131+Q9UGI9); assay: AMP-dependent Kinase enzyme assay. An in vitro enzyme assay that detects ADP turnover that is directly proportional to AMPK activity. This uses naive AMPK that is activated during the assay with MK-8722; assay type: functional; conditions: 30 µM
[4] = target: Sialic acid-binding Ig-like lectin 9 (Homo sapiens) (UniProt Q9Y336); assay: Hs-Siglec9 ALPHAscreen SOP 20170721; conditions: 10 µM
Sequence of Sialic acid-binding Ig-like lectin 9 (Homo sapiens) (Q9Y336 whole entry): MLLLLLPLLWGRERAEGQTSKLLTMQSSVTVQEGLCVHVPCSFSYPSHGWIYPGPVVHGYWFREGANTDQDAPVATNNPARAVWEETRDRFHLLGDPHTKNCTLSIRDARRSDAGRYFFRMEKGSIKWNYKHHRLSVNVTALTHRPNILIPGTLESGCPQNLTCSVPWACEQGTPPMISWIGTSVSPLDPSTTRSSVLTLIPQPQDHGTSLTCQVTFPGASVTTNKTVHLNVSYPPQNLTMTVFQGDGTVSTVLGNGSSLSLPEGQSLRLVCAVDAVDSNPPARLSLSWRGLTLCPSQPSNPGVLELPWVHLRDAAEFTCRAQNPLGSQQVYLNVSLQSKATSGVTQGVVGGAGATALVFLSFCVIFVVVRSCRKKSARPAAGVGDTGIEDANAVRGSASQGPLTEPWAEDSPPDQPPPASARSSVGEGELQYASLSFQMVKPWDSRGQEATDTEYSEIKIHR

Trypanosoma cruzi = assay: Trypanosoma cruzi phosphomannomutase and mannose-1-phosphate guanylyltransferase assay; assay type: functional; conditions: 10 µM
[5] = target: T2, Arginase-2, mitochondrial (Homo sapiens) (UniProt P78540); assay: in vitro enzyme assay to detect the production of urea directly proportional to the activity of Arginase II; assay type: functional; conditions: 33.3 µM; further: in the data most compounds retested in dose-response had high values
T2 sequence (whole entry): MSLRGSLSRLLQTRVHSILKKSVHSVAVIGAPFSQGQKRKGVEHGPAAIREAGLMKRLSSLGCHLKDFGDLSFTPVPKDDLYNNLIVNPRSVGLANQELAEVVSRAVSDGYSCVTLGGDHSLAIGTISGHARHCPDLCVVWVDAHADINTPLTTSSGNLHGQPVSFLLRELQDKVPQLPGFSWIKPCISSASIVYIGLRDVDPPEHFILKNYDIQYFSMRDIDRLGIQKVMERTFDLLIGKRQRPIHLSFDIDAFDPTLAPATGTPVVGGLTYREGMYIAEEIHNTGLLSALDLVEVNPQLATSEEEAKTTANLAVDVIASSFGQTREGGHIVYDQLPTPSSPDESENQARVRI

[6] = target: T3, Proteasome subunit beta (Trypanosoma cruzi) (UniProt O96673); assay: Trypanosoma cruzi proteasome chymotrypsin-like activity (TcProtChymo) assay.; further: in the data most compounds retested in dose-response had high values; assay type: functional; conditions: 9.37 µM
T3 sequence (whole entry): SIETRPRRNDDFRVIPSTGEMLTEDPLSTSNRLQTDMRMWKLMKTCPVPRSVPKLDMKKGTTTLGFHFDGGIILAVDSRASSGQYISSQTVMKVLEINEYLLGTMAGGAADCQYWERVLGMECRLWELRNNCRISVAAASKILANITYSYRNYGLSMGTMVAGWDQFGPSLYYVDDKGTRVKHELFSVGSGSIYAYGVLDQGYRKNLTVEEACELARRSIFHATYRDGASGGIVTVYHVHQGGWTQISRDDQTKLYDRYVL

Homo sapiens = species: Homo sapiens; assay: To identify inhibition of the IFN signalling (Jak-Stat) pathway via expression of an eGFP reporter gene under the control of an IFN-stimulated response element (ISRE) containing MxA promoter.; assay type: functional; conditions: 30 µM
[7] = target: T4, Tyrosyl-tRNA synthetase, putative (Trypanosoma cruzi (strain CL Brener)) (UniProt Q4DSP6); assay: Trypanosoma cruzi tyrosyl tRNA synthetase (TcYRS) _High Tyrosine SOP; assay type: functional; conditions: 30 µM; further: in the data most compounds retested in dose-response had high values
T4 sequence (whole entry): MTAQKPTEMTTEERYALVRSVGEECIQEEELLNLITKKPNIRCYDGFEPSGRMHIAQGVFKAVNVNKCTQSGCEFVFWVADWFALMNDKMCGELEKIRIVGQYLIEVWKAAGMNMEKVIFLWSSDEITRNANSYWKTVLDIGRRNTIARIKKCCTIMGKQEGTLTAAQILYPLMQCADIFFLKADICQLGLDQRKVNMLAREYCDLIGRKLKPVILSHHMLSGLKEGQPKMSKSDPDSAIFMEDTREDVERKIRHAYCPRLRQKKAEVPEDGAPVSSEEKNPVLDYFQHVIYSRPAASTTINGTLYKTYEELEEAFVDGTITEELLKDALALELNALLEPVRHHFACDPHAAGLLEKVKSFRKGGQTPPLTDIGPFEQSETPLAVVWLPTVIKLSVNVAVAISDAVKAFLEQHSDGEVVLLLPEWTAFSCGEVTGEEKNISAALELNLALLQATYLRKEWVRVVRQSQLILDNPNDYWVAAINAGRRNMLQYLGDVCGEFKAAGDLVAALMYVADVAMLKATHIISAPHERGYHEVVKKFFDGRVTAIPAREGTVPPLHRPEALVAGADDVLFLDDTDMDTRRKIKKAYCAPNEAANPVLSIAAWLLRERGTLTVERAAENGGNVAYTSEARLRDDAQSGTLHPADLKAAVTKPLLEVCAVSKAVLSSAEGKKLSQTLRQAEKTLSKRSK

[8] = target: T4, Tyrosyl-tRNA synthetase, putative (Trypanosoma cruzi (strain CL Brener)); assay: Trypanosoma cruzi tyrosyl tRNA synthetase (TcYRS) SOP; assay type: functional; conditions: 30 µM
[9] = target: Chromo domain-containing protein 1 (Saccharomyces cerevisiae (strain ATCC 204508 / S288c) (Baker's yeast)) (UniProt P32657); assay: ScCHD-1 Enzyme Inhibition Assay; assay type: functional; conditions: 30 µM; further: in the data most compounds retested in dose-response had high values
Sequence of Chromo domain-containing protein 1 (Saccharomyces cerevisiae (strain ATCC 204508 / S288c) (Baker's yeast)) (P32657 whole entry, the tested form may be a part): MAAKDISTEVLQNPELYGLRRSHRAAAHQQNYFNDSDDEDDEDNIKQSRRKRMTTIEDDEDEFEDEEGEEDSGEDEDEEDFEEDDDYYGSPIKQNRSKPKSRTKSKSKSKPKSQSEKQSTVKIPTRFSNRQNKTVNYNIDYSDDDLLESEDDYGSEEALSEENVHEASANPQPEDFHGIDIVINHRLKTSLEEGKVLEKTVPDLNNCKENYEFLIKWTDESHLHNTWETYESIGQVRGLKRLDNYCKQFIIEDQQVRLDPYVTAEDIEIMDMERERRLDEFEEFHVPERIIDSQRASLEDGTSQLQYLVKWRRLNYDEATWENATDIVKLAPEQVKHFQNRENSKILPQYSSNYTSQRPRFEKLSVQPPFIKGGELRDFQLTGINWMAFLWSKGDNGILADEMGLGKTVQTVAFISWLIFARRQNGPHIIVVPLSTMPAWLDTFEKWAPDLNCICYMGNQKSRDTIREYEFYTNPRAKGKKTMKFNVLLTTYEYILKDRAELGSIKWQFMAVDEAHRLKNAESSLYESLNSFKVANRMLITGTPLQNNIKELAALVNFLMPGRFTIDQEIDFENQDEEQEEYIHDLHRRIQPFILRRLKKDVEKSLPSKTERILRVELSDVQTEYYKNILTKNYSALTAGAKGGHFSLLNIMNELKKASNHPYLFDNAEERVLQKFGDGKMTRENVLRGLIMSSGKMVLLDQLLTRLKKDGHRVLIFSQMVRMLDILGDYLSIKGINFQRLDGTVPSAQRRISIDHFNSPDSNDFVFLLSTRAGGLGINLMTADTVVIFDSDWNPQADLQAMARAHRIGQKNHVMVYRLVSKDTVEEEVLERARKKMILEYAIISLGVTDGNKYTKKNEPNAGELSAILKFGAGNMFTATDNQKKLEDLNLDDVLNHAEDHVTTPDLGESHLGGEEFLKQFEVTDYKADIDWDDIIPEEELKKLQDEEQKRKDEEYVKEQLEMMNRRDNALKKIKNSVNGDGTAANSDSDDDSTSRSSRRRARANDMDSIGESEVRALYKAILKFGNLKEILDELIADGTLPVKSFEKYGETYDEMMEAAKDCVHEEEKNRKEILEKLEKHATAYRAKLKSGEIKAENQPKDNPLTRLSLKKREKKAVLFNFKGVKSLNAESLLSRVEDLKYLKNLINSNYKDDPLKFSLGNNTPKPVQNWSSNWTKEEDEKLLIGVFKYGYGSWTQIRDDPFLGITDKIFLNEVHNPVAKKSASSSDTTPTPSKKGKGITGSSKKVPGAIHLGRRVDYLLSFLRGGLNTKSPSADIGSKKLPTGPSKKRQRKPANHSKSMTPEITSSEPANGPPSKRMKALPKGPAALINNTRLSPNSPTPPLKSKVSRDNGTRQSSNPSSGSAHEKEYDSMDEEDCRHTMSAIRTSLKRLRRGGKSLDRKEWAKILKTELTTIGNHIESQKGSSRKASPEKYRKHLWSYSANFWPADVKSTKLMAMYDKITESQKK

Sequence of Protein translocase subunit SecA (Escherichia coli (strain K12)) (P10408 whole entry): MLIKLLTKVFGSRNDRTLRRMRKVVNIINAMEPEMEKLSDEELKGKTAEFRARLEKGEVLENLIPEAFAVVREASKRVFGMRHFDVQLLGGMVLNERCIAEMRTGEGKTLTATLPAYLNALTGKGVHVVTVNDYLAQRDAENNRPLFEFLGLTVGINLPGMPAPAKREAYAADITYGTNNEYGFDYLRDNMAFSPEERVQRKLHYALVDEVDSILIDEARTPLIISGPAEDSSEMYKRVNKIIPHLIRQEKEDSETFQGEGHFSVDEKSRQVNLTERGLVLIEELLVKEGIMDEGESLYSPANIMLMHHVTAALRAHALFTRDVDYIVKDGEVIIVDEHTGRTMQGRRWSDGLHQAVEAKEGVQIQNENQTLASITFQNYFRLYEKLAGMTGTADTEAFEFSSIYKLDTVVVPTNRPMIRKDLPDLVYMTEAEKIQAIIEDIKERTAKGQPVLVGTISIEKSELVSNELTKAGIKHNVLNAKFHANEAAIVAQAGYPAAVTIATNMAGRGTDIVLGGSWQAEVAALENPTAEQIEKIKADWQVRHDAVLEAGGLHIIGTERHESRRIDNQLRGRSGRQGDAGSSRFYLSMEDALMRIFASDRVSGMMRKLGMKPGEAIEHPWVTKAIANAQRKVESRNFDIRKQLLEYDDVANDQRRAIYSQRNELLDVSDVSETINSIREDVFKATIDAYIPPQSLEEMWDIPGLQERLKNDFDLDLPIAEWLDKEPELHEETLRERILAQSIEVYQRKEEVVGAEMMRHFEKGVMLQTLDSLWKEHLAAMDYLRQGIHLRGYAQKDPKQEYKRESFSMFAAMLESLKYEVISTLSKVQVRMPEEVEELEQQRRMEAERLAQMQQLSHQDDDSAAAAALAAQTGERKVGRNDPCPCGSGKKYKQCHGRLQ

## O=C(CNC(=O)N1CCc2c([nH]c3ccc(Cl)cc23)C1)N1CCOCC1
[1]
  Percent Effect: -8.87%
[2]
  Percent Effect: -4%
[3]
  Percent Effect: 11.7%
[4]
  Percent Effect: -3.55%
Trypanosoma cruzi
  Percent Effect: -2.55%
[5]
  Percent Effect: -20.2%
[6]
  Percent Effect: 10.5%
Homo sapiens
  Percent Effect: 7.25%
[7]
  Percent Effect: -3.17%
[8]
  Percent Effect: -5.13%
[9]
  Percent Effect: -12.6%

## CN1CC(=O)N(c2ccccc2)CC12CCN(Cc1nccs1)C2 (stereo unspecified)
[1]
  Percent Effect: 3.96%
[2]
  Percent Effect: 5.33%
[3]
  Percent Effect: 4.18%
[4]
  Percent Effect: -3.23%
Trypanosoma cruzi
  Percent Effect: -6.95%
[5]
  Percent Effect: -56.1%
[6]
  Percent Effect: 13%
Homo sapiens
  Percent Effect: -0.957%
[7]
  Percent Effect: 4.17%
[8]
  Percent Effect: 22.5%
[9]
  Percent Effect: -4.64%

## Clc1snnc1CN1CCCCC1Cn1cncn1 (stereo unspecified)
[1]
  Percent Effect: -0.0251%
[2]
  Percent Effect: 17.7%
[3]
  Percent Effect: -10.2%
[4]
  Percent Effect: -9.75%
Trypanosoma cruzi
  Percent Effect: -2.17%
[5]
  Percent Effect: 2.66%
[6]
  Percent Effect: 13.2%
Homo sapiens
  Percent Effect: 5.04%
[7]
  Percent Effect: 12.3%
[8]
  Percent Effect: 24.1%
[9]
  Percent Effect: -4.67%

## Cc1nc(C)n(CC2CN(c3ccc(C#N)cn3)CCO2)n1 (stereo unspecified)
[1]
  Percent Effect: -4.11%
[2]
  Percent Effect: 10.5%
[3]
  Percent Effect: -4.42%
[4]
  Percent Effect: 10.3%
Trypanosoma cruzi
  Percent Effect: 5.88%
[5]
  Percent Effect: 1.44%
[6]
  Percent Effect: 6.51%
Homo sapiens
  Percent Effect: -2.74%
[7]
  Percent Effect: 6.4%
[8]
  Percent Effect: 18.5%
[9]
  Percent Effect: -3.17%

## O=C(O)c1nnn(-c2ccc(F)c(F)c2)c1-c1ccncc1
[1]
  Percent Effect: -2.11%
[2]
  Percent Effect: 13.2%
[3]
  Percent Effect: 4.49%
[4]
  Percent Effect: -2.68%
Trypanosoma cruzi
  Percent Effect: -3.6%
[5]
  Percent Effect: 4.73%
[6]
  Percent Effect: 20.6%
Homo sapiens
  Percent Effect: -18.7%
[7]
  Percent Effect: 2.13%
[8]
  Percent Effect: 2.6%
[9]
  Percent Effect: -1.59%

## CN(C)C1CCN(C(=O)c2ccc(Cn3ccccc3=O)o2)CC1
[1]
  Percent Effect: -2.62%
[2]
  Percent Effect: 8.11%
[3]
  Percent Effect: 3.53%
[4]
  Percent Effect: 12.9%
Trypanosoma cruzi
  Percent Effect: 2.88%
[5]
  Percent Effect: 0.924%
[6]
  Percent Effect: 0%
Homo sapiens
  Percent Effect: 5.91%
[7]
  Percent Effect: 6.93%
[8]
  Percent Effect: 23.2%
[9]
  Percent Effect: -4.27%

## CN1CC(=O)N(c2cccc(F)c2)CC12CCN(Cc1cccnc1)C2 (stereo unspecified)
[1]
  Percent Effect: 1.08%
[2]
  Percent Effect: 7.79%
[3]
  Percent Effect: 4.97%
[4]
  Percent Effect: 4.25%
Trypanosoma cruzi
  Percent Effect: -2.46%
[5]
  Percent Effect: 12.3%
[6]
  Percent Effect: 12.9%
Homo sapiens
  Percent Effect: 7.53%
[7]
  Percent Effect: 3.17%
[8]
  Percent Effect: 11.5%
[9]
  Percent Effect: -1.97%

## Cc1nc(-c2ccccc2)n(CC(=O)NCC(C)C)n1
[1]
  Percent Effect: -1.39%
[2]
  Percent Effect: 13.5%
[3]
  Percent Effect: -9.59%
[4]
  Percent Effect: -7.18%
Trypanosoma cruzi
  Percent Effect: -7.08%
[5]
  Percent Effect: -4.01%
[6]
  Percent Effect: 1.62%
Homo sapiens
  Percent Effect: 19.8%
[7]
  Percent Effect: 5.42%
[8]
  Percent Effect: 13.6%
[9]
  Percent Effect: -5.55%

## CC(NC(=O)NCCNc1cnccn1)c1cccs1 (stereo unspecified)
[1]
  Percent Effect: -1.5%
[2]
  Percent Effect: 23.4%
[3]
  Percent Effect: 1.73%
[4]
  Percent Effect: 3.58%
Trypanosoma cruzi
  Percent Effect: 2.81%
[5]
  Percent Effect: 2.49%
[6]
  Percent Effect: 3.21%
Homo sapiens
  Percent Effect: -20.8%
[7]
  Percent Effect: 8.74%
[8]
  Percent Effect: 24.4%
[9]
  Percent Effect: -11.5%

## Cn1c(C(=O)N2CCC(C(=O)N3CCCC3)CC2)c(Cl)c2ccccc21
[1]
  Percent Effect: -4.1%
[2]
  Percent Effect: 5.33%
[3]
  Percent Effect: -1.92%
[4]
  Percent Effect: 6.11%
Trypanosoma cruzi
  Percent Effect: 2.82%
[5]
  Percent Effect: 2.6%
[6]
  Percent Effect: 25.5%
Homo sapiens
  Percent Effect: 0.0464%
[7]
  Percent Effect: 8.2%
[8]
  Percent Effect: 13.6%
[9]
  Percent Effect: -6.83%

## Cc1nc(C)n(CC2CCCN(CCNC(=O)OC(C)(C)C)C2)n1 (stereo unspecified)
[1]
  Percent Effect: -0.765%
[2]
  Percent Effect: 2.6%
[3]
  Percent Effect: 5.46%
[4]
  Percent Effect: 11.6%
Trypanosoma cruzi
  Percent Effect: 1.67%
[5]
  Percent Effect: 5.26%
[6]
  Percent Effect: 5.9%
Homo sapiens
  Percent Effect: 9.69%
[7]
  Percent Effect: 2.86%
[8]
  Percent Effect: 0%
[9]
  Percent Effect: -4.66%

From ChEMBL document CHEMBL3988442, “University of Dundee, Small-Polar-MMV Screening Library” (2021)
